In the library only some 1.5% were active in any assay of this set; here they are far more common.
FBPA coupling cs – coupling enzyme interference in Giardia aldolase counter-screen | coupling enzyme system counterscreen, AmpLite Red fluorescence | activity change, negative = inhibition, % at 58.2 µM, hits read low | actives 0.67% (n = 290,000); in the data active means activity change below about -30%
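Fluorescence at 525 nm excitation and 598 nm emission measured inhibition of the coupled detection system without aldolase. Compounds (at 57.5 uM final) were preincubated 10 min at room temperature with coupling enzyme reagent before a 20 min substrate/AmpLite Red step.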
rTrxR1 inhibitor – rat TrxR1 inhibition; O89049; actives 1% (n = 390,000); recombinant rTrxR1, NADPH fluorescence consumption, selenite substrate; Potency, µM (titrated, usually from 114 µM), without a hit: top-dose activity change, negative = inhibition, hits mostly inhibitors; further: potency means the concentration at half of the fitted maximal effect; nearly all actives have a fitted effect of over 65% in size
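Rat TrxR1 (90 nM in the dispensed reagent) was pre-reduced with 400 uM NADPH for 5 min at room temperature, then incubated with compound for 15 min. After 400 uM selenite was added, NADPH fluorescence (Ex 340/Em 450 nm) was followed for 8 min.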
IDH1 R132H inh – blocks human mutant IDH1 R132H enzyme | IDH1-R132H enzyme, NADPH consumption, diaphorase/resazurin fluorescence | AID 602179 | O75874 | Potency, µM (series often up to 76.6 µM), for inactives: at the top dose activity change, negative = inhibition, actives largely listed as inhibitors | actives 0.093% (n = 390,000); further: potency means the concentration at half of the fitted maximal effect; nearly all actives have a fitted effect of over 65% in size
Target sequence (O75874 whole entry R132H, stated change not applied): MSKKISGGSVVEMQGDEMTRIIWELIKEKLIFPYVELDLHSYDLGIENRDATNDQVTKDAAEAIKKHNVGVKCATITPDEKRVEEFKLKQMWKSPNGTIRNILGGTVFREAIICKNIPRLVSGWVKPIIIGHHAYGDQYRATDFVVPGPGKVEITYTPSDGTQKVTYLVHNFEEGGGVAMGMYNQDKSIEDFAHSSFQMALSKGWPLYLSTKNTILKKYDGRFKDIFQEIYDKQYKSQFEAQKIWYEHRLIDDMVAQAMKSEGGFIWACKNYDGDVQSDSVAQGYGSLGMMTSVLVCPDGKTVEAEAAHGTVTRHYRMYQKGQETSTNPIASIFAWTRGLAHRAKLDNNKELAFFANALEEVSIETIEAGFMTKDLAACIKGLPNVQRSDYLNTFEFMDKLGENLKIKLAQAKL
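IDH1-R132H (0.5 ug/mL) preincubated 30 min with compound, then NADPH (0.016 mM) and alpha-KG (2 mM) added; 80 min at RT, pH 7.5. Remaining NADPH coupled via diaphorase/resazurin to fluorescence (540/590 nm); concentration-response curves normalized to no-enzyme control.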
TrxR1 substrate – rat thioredoxin reductase 1 substrate activity; Potency, µM (highest dose often 114 µM), for inactives: at the top dose activity change, negative = substrate turnover; AID 588456; purified TrxR1 substrate turnover, NADPH consumption readout; O89049; actives 0.01% (n = 390,000); further: potency means the concentration at half of the fitted maximal effect; nearly all actives have a fitted effect of over 50% in size
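Rat TrxR1, dispensed at 90 nM, was prereduced with 400 uM NADPH (final) for 5 min at ~22 deg C, then incubated with compound 15 min before 400 uM selenite. A first-read NADPH fluorescence drop versus no-compound background flagged substrates.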
Eya2 inh – blocks the phosphatase activity of human Eya2; O00167; recombinant Eya2, OMFP fluorescence dephosphorylation (OMFP is methylfluorescein phosphate); Potency, µM (doses to about 76.9 µM), for the others: at the top dose activity, negative = inhibition, hits mostly inhibitors; actives 0.006% (n = 330,000); AID 488837; further: potency means the concentration at half of the fitted maximal effect
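Eya2 (0.2 uM) preincubated 10 min at ambient with compound, then OMFP substrate added at 50 uM; 10 min reaction in 50 mM HEPES pH 7.5, 50 mM NaCl, 5 uM MgCl2, 0.05% BSA, 1 mM DTT. Fluorescence read at Ex 485/Em 525 nm.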
Numbers without * were called inactive; ? = inconclusive; nt = no result given; ! = a repeat was not active; [ ] = remark or other dose. Unless noted, the call rests on the fitted dose curve; in most records, active means well fitted curve in the direction sought with a large enough effect; inconclusive means small, poorly fitted or top-dose-only effect, or another doubt; inactive means no such curve, though single readings can be large; an effect the other way counts as inactive or inconclusive. On the % scale 0 is the no-effect control and ±100 the full control effect.

SMILES	FBPA coupling cs	rTrxR1 inhibitor	IDH1 R132H inh	TrxR1 substrate	Eya2 inh
O=C(COC(=O)c1ccc([N+](=O)[O-])o1)Nc1ccc(F)cc1	nt	25µM*	9%	0%	3%
COCCN(CCOC)Cc1c(O)ccc2c1O/C(=C\c1ccc(C)o1)C2=O	-15	50µM*	-10%	?	?
CCCCc1nc2c(c3c1C[C@H](C)OC3)CN(C(=O)Cc1cccc(OC)c1)CC2	4	nt	nt	nt	nt
CC[C@H](C)[C@H](NC(=O)CNC(=O)[C@H](C)NC(=O)[C@H](C)N)C(=O)NCC(=O)N[C@H](C(=O)N[C@@H](CC(C)C)C(=O)N[C@H](C(=O)N[C@H](C(=O)O)C(C)C)[C@@H](C)O)[C@@H](C)CC	0	nt	nt	nt	nt
C=C1CCN(C(C(=O)O)C(C)C)S(=O)(=O)c2ccccc21 (centres undefined)	6	?	nt	-5%	nt
Cc1ccn2c(NCc3ccco3)c(-c3ccccc3)nc2c1	nt	-36%	nt	26%	nt
CN1/C(=N\O)c2cccc3cccc1c23	-47*	-6%	19%	-1%	1%
COc1cc(C2N(c3ccccc3)CCN2c2ccccc2)cc(OC)c1OC	-36*	28%[57.1 µM]	19%	3%[57.1 µM]	0%
N#Cc1ccc(C(=O)CN2CCN(c3ccccc3)CC2)cc1	1	50µM*	9%	6%	15%
CC[C@H](C)[C@H](NC(=O)[C@H](Cc1ccc(O)cc1)NC(=O)[C@@H](NC(=O)[C@H](CCCN=C(N)N)NC(=O)[C@@H](N)CC(=O)O)C(C)C)C(=O)N[C@@H](Cc1ccc(N)cc1)C(=O)N1CCC[C@H]1C(=O)N[C@@H](Cc1ccccc1)C(=O)O	0	nt	nt	nt	nt
Cn1c(C(=O)N2CCN(c3ncccn3)CC2)cc2c(=O)n(C)c3ccccc3c21	-45*	14%	10%	3%	-33%
COc1cc2nc(NC3CCN(Cc4ccccc4)CC3)nc(N3CCCN(C)CC3)c2cc1OC	nt	-11%	nt	26%	nt
CC(=O)CCS(=O)(=O)c1ccc(Oc2ccc(S(=O)(=O)CCC(C)=O)cc2)cc1	-2	50µM*	9%	-2%	4%
COc1ccc(C2CC(=O)N3CN(C4CCCCC4)CSC3=C2C#N)cc1 (centres undefined)	nt	?	24%	-18%	nt
O=S(=O)(c1ccc(C(F)(F)F)cc1)N1CCN(c2nc(-c3cccs3)nc3ccccc23)CC1	nt	30%	nt	14%	nt
CCOC(=O)C(C(=O)OCC)C(C(=O)OCC)N1CCOCC1 (centres undefined)	3	1.3µM*	5%	6%	-9%
CC(=O)N(Cc1ccc(F)cc1)C1=C(NCc2ccccc2)C(=O)c2ccccc2C1=O	-55*	-3%	13%	-8%	14%
CCOC(=O)c1cccc(NC(=O)/C=C/c2cccc([N+](=O)[O-])c2)c1	3	15%	-2%	10%	5%
CC[C@H](C)[C@H](NC(=O)[C@H](Cc1ccc(O)cc1)NC(=O)[C@H](Cc1cnc[nH]1)NC(=O)[C@H](CCCNC(=N)N)NC(=O)[C@H](CC(C)C)NC(=O)[C@H](C)NC(=O)[C@H](CO)NC(=O)[C@H](Cc1ccc(O)cc1)NC(=O)[C@H](Cc1ccc(O)cc1)NC(=O)[C@H](CCCNC(=N)N)NC(=O)[C@H](C)NC(=O)[C@H](CCSC)NC(=O)[C@H](CC(=O)O)NC(=O)[C@H](CCC(=O)O)NC(=O)[C@H](C)NC(=O)[C@@H]1CCCN1C(=O)[C@H](C)NC(=O)[C@H](CC(=O)O)NC(=O)[C@H](CCC(=O)O)NC(=O)CNC(=O)[C@@H]1CCCN1C(=O)[C@H](CC(N)=O)NC(=O)[C@H](CC(=O)O)NC(=O)[C@@H]1CCCN1C(=O)[C@H](CCCCN)NC(=O)[C@H](CO)NC(=O)[C@@H]1CCCN1C(=O)[C@@H](N)Cc1ccc(O)cc1)C(=O)N[C@@H](CC(N)=O)C(=O)N[C@@H](CC(C)C)C(=O)N[C@@H](CC(C)C)C(=O)N[C@H](C(=O)N[C@@H](CCCNC(=N)N)C(=O)N1CCC[C@H]1C(=O)N[C@@H](CCCNC(=N)N)C(=O)N[C@@H](Cc1ccc(O)cc1)C(N)=O)[C@@H](C)O	0	nt	nt	nt	nt
COc1ccc(Cl)cc1C(Nc1cccnc1)c1ccc2cccnc2c1O (centres undefined)	-6	4µM*	-7%	3%[57.1 µM]	-8%
COc1ccc(NC2C=CS(=O)(=O)C2)c(OC)c1 (centres undefined)	-41*	-15%	8%	8%	9%
CCOC(=O)c1cc(C#N)c(=S)[nH]c1C	6	7.9µM*	-2%	-7%	-19%
Cc1cccc(NC(=O)CSc2nnc(-c3ccco3)c(-c3ccco3)n2)c1C	-15	2.8µM*	2%	-6%	7%
O=C(Nc1ccc2oc(-c3cccnc3)nc2c1)c1ccco1	nt	?	2%	55%	0%
O=C(Cc1ccccc1Cl)NO	nt	6%	nt	0%	nt
SMILES	FBPA coupling cs	rTrxR1 inhibitor	IDH1 R132H inh	TrxR1 substrate	Eya2 inh
CCOC(=O)c1sc(N2C(=O)c3oc4ccc(F)cc4c(=O)c3C2c2ccc(C)cc2)nc1C (centres undefined)	nt	11%	nt	6%	nt
CCOC(=O)N1CCN(c2cc(NCCO)c([N+](=O)[O-])c3nonc23)CC1	-11	8%[57.1 µM]	11%	1%[57.1 µM]	15%
COC(=O)CCC(=O)OC1(C)C(=O)C=C2C=C(C3CC3)N(Cc3ccc(OC)cc3)C=C2C1=O (centres undefined)	-45*!	9%[57.1 µM]	1%	0%[57.1 µM]	11%
COc1ccc(-c2nc3c(c4c2C[C@H](c2ccccc2)OC4)CN(S(=O)(=O)c2ccc(C)cc2)CC3)c(C)c1	2	nt	nt	nt	nt
CCOC(=O)C[C@H]1c2cc(F)ccc2S(=O)(=O)N1Cc1cc(OC)c(OC)c(OC)c1	nt	26%	nt	10%	nt
COC/C=C/C1=CC2=CC(=O)C(C)(OC(=O)c3cnc4ccccc4n3)C(=O)C2=CN1CCCCO (centres undefined)	-32*!	?	1%[38.3 µM]	-8%	7%
COc1ccc(C(=O)Nc2sc3c(c2C(N)=O)CCCC3)cc1OC	0	nt	nt	nt	nt
O=C(NC1CCCCC1)c1nn2c(C(F)(F)F)cc(-c3ccco3)nc2c1Br	4	-21%[57.1 µM]	7%	5%[57.1 µM]	1%
O=C(Nc1sc2c(c1C(=O)O)CCC2)c1ccccc1	-21	-14%	23%	-17%	4%
COc1ccc(N2CSC3=C(C#N)C(c4cccs4)CC(=O)N3C2)cc1 (centres undefined)	-49*	10%	9%	-1%	18%
CCc1cc(=O)oc2cc(OCC(=O)N3CCC(C(=O)O)CC3)ccc12	-73*	-4%	-14%	47%	8%
CCN(CC(=O)Nc1cc(Cl)ccc1C)C(=O)C1COc2ccccc2O1 (centres undefined)	nt	50µM*	-1%	0%	4%
O=c1cc(Br)c(O)c(Br)cc1Br	nt	3.2µM*	9%	-3%	nt
C=CCN1c2ccccc2[C@]23C[C@@H](C(=O)OC)N(S(=O)(=O)CCCC)C2=NC(C(=O)OC)=C(C(=O)OC)[C@H]13	3	nt	nt	nt	nt
CN(C)S(=O)(=O)c1cccc(NC(=S)Nc2cc(Cl)cc(Cl)c2)c1	0	20µM*	4%	-8%	2%
Cc1cccc(CS(=O)(=O)c2ncc(Cl)c(C(=O)Nc3nnc(C(C)C)s3)n2)c1	nt	25µM*	5%	-2%	8%
CC(C)(O)C#Cc1ccc(C(=O)N2CCCC(CNS(=O)(=O)c3cccs3)C2)o1 (centres undefined)	nt	13µM*	13%	1%	5%
COc1ccc(C2CC(c3ccccc3)Oc3cc(OC)ccc32)cc1 (centres undefined)	-6	-14%	nt	-5%	nt
CCOC(=O)c1cc2c(=O)n3cccc(C)c3nc2n(Cc2ccco2)c1=NC(=O)c1ccccc1	nt	56µM*!	8%	3%[11.4 µM]	-14%
CCOC(=O)[C@H]1[C@H]2COc3ccc(C)cc3[C@@H]2N2C(=O)CN(Cc3ccc(C)cc3)C(=O)[C@@]12C	nt	15%[57.1 µM]	16%	6%[57.1 µM]	0%
CCOc1cc(N2CCOCC2)c(OCC)cc1NC(=O)CSc1ncccn1	4	-1%[57.1 µM]	3%	5%[57.1 µM]	5%
C[c-]1[c-](C)[c-](C)[c-](C)[c-]1C.[Fe].c1cc2nccc(N3CCCC3)[c-]2c1 (centres undefined)	-33*!	?	-8%	-1%	-16%
CC1=CC(=O)C=C(C)C1=NOC(=O)/C=C\c1ccccc1	-16	-23%	4%	4%	3%

Assay outcomes from PubChem.
